Sampled rows, rich in hits. Any-hit rate of the full collection: about 4.8%.
DAX1 inh-1 – inhibits human nuclear receptor DAX1 | inhibition, % at 6.75 µM | 0.99% of 340,000 active | HEK293 Gal4-DAX1 luciferase reporter, luminescence | AID 504766;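 active means inhibition above the mean over all tested compounds plus 3 SD, cut at about 4.2% in these data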;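 further: inhibition shows as a rise in luminescence from relieved DAX1 repression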
Target sequence (P51843 207-470 limits assumed): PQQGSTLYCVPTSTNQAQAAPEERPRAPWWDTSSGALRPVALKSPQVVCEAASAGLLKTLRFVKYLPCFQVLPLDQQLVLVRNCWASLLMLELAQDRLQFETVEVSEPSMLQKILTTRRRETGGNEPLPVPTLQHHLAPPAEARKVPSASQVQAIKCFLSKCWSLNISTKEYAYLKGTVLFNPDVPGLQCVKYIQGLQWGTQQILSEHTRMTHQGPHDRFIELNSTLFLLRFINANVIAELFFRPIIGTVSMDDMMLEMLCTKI
DAX1 inh-2 – blocks DAX1 repression of SF-1 activated StAR promoter | HEK293T StAR-luciferase reporter, SF-1/DAX-1 repression relief | 1.1% of 370,000 active | inhibition, % at 6.8 µM;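 active means inhibition above the mean over all tested compounds plus 3 SD, cut at about 3.6% in these data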;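 further: higher inhibition means more luminescence from relief of DAX-1 repression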
SMARCA2 act – SMARCA2 function activation, primary screen; MG213 cells, MMTV-luciferase reporter, dexamethasone, overnight; activation, % at 9.1 µM; 1% of 370,000 active; AID 652017; in the data active means activation above about 7.8%
ssDAF-12 act – activates DAF-12 receptor from parasite S. stercoralis; HEK293 ssDAF-12/GRIP1 lit1-tk-luc reporter, luminescence; % of 3 µM dafachronic acid response; activation, % at 6.8 µM; 1% of 370,000 active;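 active means activation above the mean over all tested compounds plus 3 SD, cut at about 0.9% in these data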
hcDAF12 agonist – activates DAF-12 receptor from parasite H. contortus. 1.4% of 370,000 active. HEK293 hcDAF-12 lit1-tk-luc reporter, luminescence; 0% DMSO, 100% Δ7-dafachronic acid. activation, % at 6.8 µM. AID 652067;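 active means activation above the mean of all tested compounds plus 3 SD, cut at about 5.5% in these data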
hgDAF-12 ag – activates the H. glycines DAF-12 receptor ligand-binding domain; HEK293 GAL4-hgDAF12 UAS-luciferase reporter, agonist luminescence; normalized to butyrate control; activation, % at 6.8 µM; 1.8% of 370,000 active; AID 687014;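 active means activation above a cutoff set at the mean of all screened compounds plus 3 SD, cut at about 10% in these data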
Each line names hits and unclear results; the compound was inactive in the other large screens.

CC(C)Oc1ccc(C(=O)Nc2c3c(nn2-c2ccccc2)CS(=O)(=O)C3)cc1	none
CCCC(=O)N(c1ccc(OCC)cc1)S(=O)(=O)c1ccc2c3c(cccc13)C(=O)N2C	none
Cc1ccn2c(=O)nc(SCC(=O)c3ccc(Cl)cc3)nc2c1	none
C/C(=N\Nc1ccc(C(F)(F)F)cn1)c1ccncc1	DAX1 inh-2 4.0
Cc1cc(Cl)ccc1OCC(=O)Nc1ccc(CN2CCOCC2)cc1	none
O=C(Nc1ccc(Cl)cc1)N1CCCC(Cn2cccc2)C1 (stereo not given)	none
O=C(Nc1ccccc1)C1=C[C@H](c2ccccc2)C[C@H](OCCCCO)O1	hcDAF12 agonist 5.7
O/N=C/CCn1c(=S)sc2ccccc21	none
COc1ccc(OC(=O)Nc2ccccc2)cc1	DAX1 inh-2 3.9
Cn1ncc2c(Nc3ccc4ccccc4c3)ncnc21	hgDAF-12 ag 12.5
CC1CCc2nc(NC(=O)C3CCCO3)sc2C1 (stereo not given)	DAX1 inh-2 3.7, hcDAF12 agonist 6.5, hgDAF-12 ag 12
Cc1cccc(NC(=O)Nc2cccc(C#N)c2)n1	DAX1 inh-1 5.4
O=C(O)c1ccc(/C=N/Nc2cccc(C(F)(F)F)c2)cc1	DAX1 inh-2 4.3
Cc1c(C(=O)NC(C)c2ccc(-n3ccnc3)cc2)cccc1[N+](=O)[O-] (stereo not given)	none
C/C(=N\NC(=O)c1nnn(-c2nonc2N)c1CN1CCc2ccccc21)c1ccccc1O	hcDAF12 agonist 5.6
Cc1cccc(-n2cc(-c3ccccc3)c3c(NN4CCOCC4)ncnc32)c1	none
Cc1cccc(C(=O)NCC(=O)N(C)Cc2nc3ccccc3c(=O)[nH]2)c1	none
c1ccc(-c2nc3ccccc3[nH]2)nc1	ssDAF-12 act 1.3
Cc1cccc(N2CCN(c3nnc(C(F)(F)F)s3)CC2)c1	none
Fc1ccccc1Nc1nc2ccccc2n2nnnc12	ssDAF-12 act 1.1
CCN(CC(=O)NCc1cccs1)C(=O)c1ccc(S(=O)(=O)Nc2ccccc2C)cc1	none
COc1ccc(S(=O)(=O)NC(=O)C2(C)CCN2C(=O)Cc2cc(C)cc(C)c2)cc1OC (stereo not given)	none (no result: DAX1 inh-1)
S=C(Nc1ccccc1Oc1ccccc1)Nc1cccc(Cl)c1Cl	ssDAF-12 act 1.0
O=C(O)CC(C(=O)O)n1nc(-c2ccccc2)cc1-c1ccccc1 (stereo not given)	hcDAF12 agonist 5.8
COCCNc1nc2nonc2nc1NC(C)c1ccccc1Cl (stereo not given)	none
O=C(O)c1c(NC(=O)c2cccc3ccccc23)sc2c1CCC2	none
CC1OC(Nc2cccc3ccccc23)C(O)C(O)C1O (stereo not given)	ssDAF-12 act 1.8
CC1CCN(Cc2ccc(NC(=O)CC3Oc4ccccc4NC3=O)cc2)CC1 (stereo not given)	DAX1 inh-1 6.2
Cc1cc(C)nc(NC(=O)Nc2ccc3c(c2)OCO3)c1	hgDAF-12 ag 10.5
COC(=O)c1cccc(C(=O)N2CCCC(C(=O)c3ccccc3OC)C2)c1 (stereo not given)	none
CCOC(=O)c1nn(-c2ccc3c(c2)CCN3C(C)=O)cc1O	DAX1 inh-2 3.9
COc1cc(C2C3=C(COC3=O)OC(C)(C)Oc3cc4c(cc32)OCO4)cc(OC)c1OC (stereo not given)	DAX1 inh-2 4.1
C/C(Nc1ccc(F)cc1)=C(/C#N)C(N)=O	none
COc1ccc(C(=O)N2CCCC(Nc3ccc(C)c(C)c3)C2)cc1F (stereo not given)	none
CC12C(=O)N(c3nccs3)C(=O)C1(C)C1CCC2O1 (stereo not given)	none (no result: DAX1 inh-1)
CC(C)NC(=O)c1cc(-c2cccs2)nc2ccccc12	none
CC(=O)c1oc2ccccc2c1NC(=O)CCCN1C(=O)c2ccccc2C1=O	hcDAF12 agonist 5.8
CCc1sc(C(=O)Nc2cc(Cl)ccc2N2CCCCC2)cc1C	none
Cc1ccc(-c2nc3cc(C)c(Br)c(C)n3c2Cc2ccsc2)cc1	DAX1 inh-2 3.7, ssDAF-12 act 1.5 (no result: DAX1 inh-1)
CN(C(=O)c1ccccc1Cl)c1ccccc1C(=O)NCc1ccccc1	DAX1 inh-2 4.1
C=CCOc1cccc(C2C(C(=O)c3ccco3)=C(O)C(=O)N2CCN(CC)CC)c1 (stereo not given)	DAX1 inh-1 4.7
Cc1cc(C)c2oc(-c3ccc(C)c(NC(=S)NC(=O)/C=C/c4ccco4)c3)nc2c1	none
CC(C)OCCCNC(=O)c1cc2c(=O)n(C)c3ccccc3c2n1C	none
C=CCN=C1S/C(=C\c2ccc(N(C)C)cc2)C(=O)N1CC=C	DAX1 inh-1 4.7
CN(c1ccccc1)S(=O)(=O)c1ccc(C(=O)NCc2ccccc2CN2CCCC2)cc1	DAX1 inh-2 4.3
COc1ccc(C(=O)/C=C/Nc2ccc(S(=O)(=O)Nc3onc(C)c3C)cc2)cc1	DAX1 inh-2 3.9, ssDAF-12 act 1.2, hgDAF-12 ag 11.0
O=C(CSc1nnc(Cc2csc(Nc3cccc(Cl)c3)n2)o1)N1CCc2ccccc21	none
C=CCn1c(=O)c(C(=O)Nc2ccccc2C(=O)OCC)c(O)c2ccccc21	none
CC(=O)Nc1sc2c(c1-c1nc3ccccc3s1)CCN(C(C)C)C2	none (no result: DAX1 inh-2, SMARCA2 act, ssDAF-12 act, hcDAF12 agonist, hgDAF-12 ag)
O=C(Nc1ccccc1)N1CCSCC1	none
CCN(CC)S(=O)(=O)c1cccc(C(=O)NNC(=O)c2ccc3[nH]c(=O)c(=O)[nH]c3c2)c1	none
COCc1n[nH]c(=S)n1-c1ccccc1	none
CCOC(=O)c1sc(NC(=O)c2cccnc2)nc1C	hcDAF12 agonist 5.9
CN1CCN(C(=O)C2=C[C@@H](c3coc4ccccc4c3=O)C[C@@H](OCc3ccc(CO)cc3)O2)CC1	none
Nc1ccc(C#Cc2ccccc2)cc1	none
COc1ccc(C(=O)c2ccccc2C(=O)c2ccccc2)cc1	none
Cc1ccc(O)c(C(=O)/C=C/c2ccc3c(c2)OCCCO3)c1	none
COc1ccc(C2C(CC(=O)O)=C(Nc3ccccc3)C(=O)N2c2ccccc2)cc1 (stereo not given)	none
CC(CCc1ccccc1)NC(=O)CCC(=O)N1CCC(C(N)=O)CC1 (stereo not given)	none
COc1ccc(C(=O)NCCCc2ccccc2)cc1	hgDAF-12 ag 11 (no result: DAX1 inh-1)
CC1CCCN(S(=O)(=O)c2ccc(CN3C(=O)c4cccnc4C3=O)cc2)C1 (stereo not given)	DAX1 inh-2 3.8
CC(=O)Nc1ccc2c(c1Br)Cc1ccccc1-2	hgDAF-12 ag 13
Cc1ccc(OCCNC(=O)c2ccc(COc3ccccc3)o2)cc1	none
C=CCc1cccc(CNc2nc3ccccc3n2CCC)c1O	DAX1 inh-1 4.7
Cn1c(SCc2ccc(C#N)cc2Cl)nc2ccccc21	DAX1 inh-1 4.3, hgDAF-12 ag 12
CC1OC(OC2C(CO)OC(OC3C(CO)OC(O)C(O)C3O)C(O)C2O)C(O)C(O)C1N[C@@H]1C=C(CO)[C@@H](O)C(O)[C@H]1O (stereo not given in full)	none
O=C(NC(=S)Nc1ccc(Br)c(Cl)c1)C1CC1	hcDAF12 agonist 5.8
CCSc1nnc(N2C(=O)CC(c3ccsc3)C3=C2CC(C)(C)CC3=O)s1 (stereo not given)	DAX1 inh-1 5.3

Screens (PubChem)
